Inconclusive results are not listed. A call without a number means that no potency is given here. Activity calls are given as the source filed them. Calls come from the whole dose curve; as a rule, active = well fitted cell-killing curve with a large enough effect in the repeat runs; inconclusive = weak or mixed curves, or effect the other way; inactive = flat fitted curve, though single readings scatter.
Potency is the fitted concentration of half-maximal effect.

A short description of the test: cAMP Responsive Elements (CRE) small molecule agonists, cell-based qHTS assay: qHTS cell viability counter screen (AID 2060914). Note: nearly all actives have a fitted effect of over 50% in size. The settings on record: CRE-bla HEK293T viability, CellTiter-Glo luminescence, 5 h; series mostly up to 92.4 µM. The method in brief: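 Luminescence read-out (CellTiter-Glo, 30 min RT) of ATP-based viability in CRE-bla HEK 293T cells, run in the same wells as the β-lactamase reporter assay after 3 h compound treatment at 37 °C.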
For orientation: qHTS replaces the single test concentration by a dilution series.
For the compound `CCOP(=O)(OCC)O/C(=C/Cl)c1ccc(Cl)cc1Cl`, the Potency result was “inactive”.
`O=C(Nc1ccccc1)Nc1ccnc(Cl)c1`: the Potency result was “inactive”.
Regarding `CC(C)C(C)(N)C#N` (stereo not given), the Potency entry is “inactive”.
Next, `O=C(CCl)C(Cl)Cl`: “inactive”.
Next, `OC[C@@H](O)[C@H]1O[C@@H]2O[C@H](C(Cl)(Cl)Cl)O[C@@H]2[C@H]1O`: “inactive”; `ClCOCCl`: “inactive”; `CC(C)CON=O`: “inactive”.
Then `CCCCOCC1CO1` (stereo not given), with “inactive”; and `C=C(Cl)Cl`, with “inactive”; and `COP(=O)(OC)O/C(=C/Cl)c1cc(Cl)c(Cl)cc1Cl`, with “inactive”.
For `Nc1nc(=S)[nH][nH]1`, the Potency result is “inactive”.
Next, `CCOP(=S)(OCC)SC(CCl)N1C(=O)c2ccccc2C1=O` (stereo not given): “inactive”; `c1ccc(Nc2ccc(Nc3ccccc3)cc2)cc1`: “inactive”.
For the compound `COC(=O)N(OC)c1ccccc1COc1ccn(-c2ccc(Cl)cc2)n1`, the Potency was 5.45 µM (active).
As to `O.O.O.O.O.O.O=S(=O)([O-])[O-].[Ni+2]`, the Potency entry is “inactive”.
Then `O=S(=O)(Oc1ccc(Cl)cc1)c1ccc(Cl)cc1`, with “inactive”; and `C[C@H]1CCC[C@H](O)CCCCCc2cc(O)cc(O)c2C(=O)O1`, with “inactive”; and `C[C@]12CC[C@H]3[C@@H](CCC4=CC(=O)CC[C@@]43C)[C@@H]1CC[C@@H]2O`, with “inactive”.
Then `Cc1ccccc1CO[C@@H]1C[C@@]2(C(C)C)CC[C@]1(C)O2`, with “inactive”.
`FC(F)C(F)(F)OCC(Cn1cncn1)c1ccc(Cl)cc1Cl` (stereo not given): the Potency entry was “inactive”.
Then `CCOP(=S)(OCC)O/N=C(\C#N)c1ccccc1`, with “inactive”; and `CCCSP(=O)(OCC)SCCC`, with “inactive”.
Then `CN(C)[C@@H]1C(=O)C(C(N)=O)=C(O)[C@@]2(O)C(=O)C3=C(O)c4c(O)cccc4[C@@](C)(O)[C@H]3C[C@@H]12`, with “inactive”; and `S=C=Nc1cccc2ccccc12`, with “inactive”.
Take `OCC(c1ccc(Cl)cc1)c1ccc(Cl)cc1`: the Potency entry is “inactive”.
`CCCCOCN(C(=O)CCl)c1c(CC)cccc1CC`: the Potency result was “inactive”.
Next, `CCOS(C)(=O)=O`: “inactive”; `BrCCCCCCBr`: “inactive”; `C=CC(=O)OCC(CC)(COC(=O)C=C)COC(=O)C=C`: “inactive”.
Then `CC1=C2C[C@H]3[C@@H](CC=C4C[C@@H](O)CC[C@@]43C)[C@@H]2CC[C@]12O[C@@H]1C[C@H](C)CN[C@H]1[C@H]2C`, with “inactive”.
As to `COC1=CC(=O)O[C@@H](/C=C/c2ccccc2)C1`, the Potency result was “inactive”.
Then `COC(=O)[C@@H](N)CCCN/C(N)=N/[N+](=O)[O-]`, with “inactive”; and `CCCCOP(=O)(CCCC)OCCCC`, with “inactive”.
Regarding `O=C(Cl)OCCOCCOC(=O)Cl`, the Potency entry is “inactive”.
As for `CCCOCC(=Nc1ccc(Cl)cc1C(F)(F)F)n1ccnc1`, the Potency result was “inactive”.
Then `C=C(Cl)CCl`, with “inactive”; and `CC(C)N1C(=O)N(c2ccccc2)CSC1=NC(C)(C)C`, with “inactive”; and `COP(=S)(OC)Oc1ccc(Sc2ccc(OP(=S)(OC)OC)cc2)cc1`, with “inactive”.
Next, `Cc1cc(C2CC2)nc(Nc2ccccc2)n1`: “inactive”; `CC(C)COP(=O)(OCC(C)C)OCC(C)C`: “inactive”.

(Values after PubChem BioAssay (Tox21).)
